Measurements as given in ChEMBL document CHEMBL1961873, “Compounds: GSK PKIS; Assays: Nanosyn kinase panel” (2012).

What was measured:
[1] = target: 5'-AMP-activated protein kinase catalytic subunit alpha-2 (Homo sapiens) (UniProt P54646); conditions: at 1 µM
[2] = target: T1, NUAK family SNF1-like kinase 1 (Homo sapiens) (UniProt O60285); conditions: at 0.1 µM
T1 sequence (whole entry): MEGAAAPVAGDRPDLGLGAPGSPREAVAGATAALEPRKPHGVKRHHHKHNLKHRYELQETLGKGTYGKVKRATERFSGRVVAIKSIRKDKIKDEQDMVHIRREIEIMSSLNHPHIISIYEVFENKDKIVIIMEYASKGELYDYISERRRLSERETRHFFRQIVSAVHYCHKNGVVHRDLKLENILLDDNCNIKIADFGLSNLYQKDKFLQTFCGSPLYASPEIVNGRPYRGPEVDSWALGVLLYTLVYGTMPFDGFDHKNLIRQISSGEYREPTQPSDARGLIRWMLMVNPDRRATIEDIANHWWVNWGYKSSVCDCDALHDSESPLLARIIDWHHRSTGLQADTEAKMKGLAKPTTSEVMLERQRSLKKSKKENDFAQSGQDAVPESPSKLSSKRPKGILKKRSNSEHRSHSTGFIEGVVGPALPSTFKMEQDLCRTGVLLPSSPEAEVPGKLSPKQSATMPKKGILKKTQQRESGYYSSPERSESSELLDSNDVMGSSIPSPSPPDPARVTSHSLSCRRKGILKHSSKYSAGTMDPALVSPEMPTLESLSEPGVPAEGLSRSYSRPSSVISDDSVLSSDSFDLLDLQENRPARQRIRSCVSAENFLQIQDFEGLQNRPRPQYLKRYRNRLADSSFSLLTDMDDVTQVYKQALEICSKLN

[3] = target: T1, NUAK family SNF1-like kinase 1 (Homo sapiens); conditions: at 1 µM
[4] = target: T2, Serine/threonine-protein kinase BRSK1 (Homo sapiens) (UniProt Q8TDC3); conditions: at 0.1 µM
T2 sequence (whole entry): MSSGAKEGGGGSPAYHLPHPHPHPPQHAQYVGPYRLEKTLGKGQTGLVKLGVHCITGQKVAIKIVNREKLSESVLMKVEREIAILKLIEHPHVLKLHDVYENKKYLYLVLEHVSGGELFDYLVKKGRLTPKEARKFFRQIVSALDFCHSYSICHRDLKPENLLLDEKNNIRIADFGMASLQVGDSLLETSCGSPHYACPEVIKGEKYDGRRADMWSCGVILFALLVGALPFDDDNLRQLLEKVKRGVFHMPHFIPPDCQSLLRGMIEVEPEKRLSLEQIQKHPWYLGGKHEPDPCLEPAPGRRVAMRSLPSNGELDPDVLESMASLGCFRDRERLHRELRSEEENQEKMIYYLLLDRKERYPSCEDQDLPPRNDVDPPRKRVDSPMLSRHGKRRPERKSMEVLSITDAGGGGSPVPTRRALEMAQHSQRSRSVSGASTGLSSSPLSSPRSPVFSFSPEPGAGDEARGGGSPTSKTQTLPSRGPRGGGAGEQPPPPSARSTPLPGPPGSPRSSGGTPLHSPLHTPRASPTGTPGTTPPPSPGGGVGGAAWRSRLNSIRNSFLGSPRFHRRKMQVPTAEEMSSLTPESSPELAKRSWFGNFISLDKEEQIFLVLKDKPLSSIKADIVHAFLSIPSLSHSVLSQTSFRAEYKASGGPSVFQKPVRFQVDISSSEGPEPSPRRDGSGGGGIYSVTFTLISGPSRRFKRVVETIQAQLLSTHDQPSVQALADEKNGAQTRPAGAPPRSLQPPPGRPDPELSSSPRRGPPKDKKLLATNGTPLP

[5] = target: T2, Serine/threonine-protein kinase BRSK1 (Homo sapiens); conditions: at 1 µM
[6] = target: T3, Serine/threonine-protein kinase BRSK2 (Homo sapiens) (UniProt Q8IWQ3); conditions: at 0.1 µM
T3 sequence (whole entry): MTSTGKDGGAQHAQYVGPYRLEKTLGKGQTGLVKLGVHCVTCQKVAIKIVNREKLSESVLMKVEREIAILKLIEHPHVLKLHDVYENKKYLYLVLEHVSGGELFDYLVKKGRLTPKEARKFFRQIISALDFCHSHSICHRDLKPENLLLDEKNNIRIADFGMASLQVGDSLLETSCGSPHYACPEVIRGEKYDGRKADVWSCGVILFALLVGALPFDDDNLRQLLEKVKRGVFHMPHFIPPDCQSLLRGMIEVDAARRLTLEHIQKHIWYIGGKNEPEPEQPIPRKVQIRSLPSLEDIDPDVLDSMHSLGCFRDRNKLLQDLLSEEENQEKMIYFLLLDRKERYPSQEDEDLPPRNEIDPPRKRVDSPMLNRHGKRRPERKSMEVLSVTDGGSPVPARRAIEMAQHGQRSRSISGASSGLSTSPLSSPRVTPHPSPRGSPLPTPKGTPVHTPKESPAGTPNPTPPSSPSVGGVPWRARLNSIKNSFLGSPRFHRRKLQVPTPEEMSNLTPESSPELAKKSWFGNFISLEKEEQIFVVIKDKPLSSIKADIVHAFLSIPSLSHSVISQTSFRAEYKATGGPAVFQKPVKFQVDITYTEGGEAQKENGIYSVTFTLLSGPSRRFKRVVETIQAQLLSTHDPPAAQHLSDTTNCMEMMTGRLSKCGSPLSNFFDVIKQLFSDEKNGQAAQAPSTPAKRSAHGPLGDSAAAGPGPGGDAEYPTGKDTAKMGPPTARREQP

[7] = target: T3, Serine/threonine-protein kinase BRSK2 (Homo sapiens); conditions: at 1 µM
[8] = target: Calcium/calmodulin-dependent protein kinase type 1D (Homo sapiens) (UniProt Q8IU85); conditions: at 0.1 µM
Chain of Calcium/calmodulin-dependent protein kinase type 1D (Homo sapiens) (Q8IU85 whole entry, looked up): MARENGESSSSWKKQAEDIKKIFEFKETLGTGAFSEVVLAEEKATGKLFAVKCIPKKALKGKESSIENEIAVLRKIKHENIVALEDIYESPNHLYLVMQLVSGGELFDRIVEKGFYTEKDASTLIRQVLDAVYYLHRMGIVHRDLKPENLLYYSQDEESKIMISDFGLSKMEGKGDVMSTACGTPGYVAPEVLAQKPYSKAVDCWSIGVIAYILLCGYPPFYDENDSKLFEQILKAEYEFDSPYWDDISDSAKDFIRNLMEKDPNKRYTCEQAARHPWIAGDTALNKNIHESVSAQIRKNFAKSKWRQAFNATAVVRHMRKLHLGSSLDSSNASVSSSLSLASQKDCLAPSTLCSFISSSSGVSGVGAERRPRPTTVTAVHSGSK

[9] = target: Calcium/calmodulin-dependent protein kinase type 1D (Homo sapiens) (UniProt Q8IU85); conditions: at 1 µM
[10] = target: Calcium/calmodulin-dependent protein kinase type II subunit alpha (Homo sapiens) (UniProt Q9UQM7); conditions: at 0.1 µM
Chain of Calcium/calmodulin-dependent protein kinase type II subunit alpha (Homo sapiens) (Q9UQM7 whole entry): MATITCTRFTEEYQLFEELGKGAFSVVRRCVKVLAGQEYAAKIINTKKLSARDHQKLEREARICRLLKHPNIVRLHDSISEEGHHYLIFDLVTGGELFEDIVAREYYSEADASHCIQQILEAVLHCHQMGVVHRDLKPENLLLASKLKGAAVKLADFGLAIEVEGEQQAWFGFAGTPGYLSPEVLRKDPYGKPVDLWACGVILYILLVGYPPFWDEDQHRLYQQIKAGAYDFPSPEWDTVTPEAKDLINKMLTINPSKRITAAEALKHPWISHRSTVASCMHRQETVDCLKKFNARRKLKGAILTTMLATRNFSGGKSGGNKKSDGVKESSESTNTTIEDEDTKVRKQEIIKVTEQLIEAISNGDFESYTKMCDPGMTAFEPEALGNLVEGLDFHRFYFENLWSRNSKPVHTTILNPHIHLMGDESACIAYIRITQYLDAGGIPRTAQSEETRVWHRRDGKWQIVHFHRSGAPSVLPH

[11] = target: Calcium/calmodulin-dependent protein kinase type II subunit alpha (Homo sapiens) (UniProt Q9UQM7); conditions: at 1 µM
[12] = target: Calcium/calmodulin-dependent protein kinase type II subunit delta (Homo sapiens) (UniProt Q13557); conditions: at 0.1 µM
Chain of Calcium/calmodulin-dependent protein kinase type II subunit delta (Homo sapiens) (Q13557 whole entry): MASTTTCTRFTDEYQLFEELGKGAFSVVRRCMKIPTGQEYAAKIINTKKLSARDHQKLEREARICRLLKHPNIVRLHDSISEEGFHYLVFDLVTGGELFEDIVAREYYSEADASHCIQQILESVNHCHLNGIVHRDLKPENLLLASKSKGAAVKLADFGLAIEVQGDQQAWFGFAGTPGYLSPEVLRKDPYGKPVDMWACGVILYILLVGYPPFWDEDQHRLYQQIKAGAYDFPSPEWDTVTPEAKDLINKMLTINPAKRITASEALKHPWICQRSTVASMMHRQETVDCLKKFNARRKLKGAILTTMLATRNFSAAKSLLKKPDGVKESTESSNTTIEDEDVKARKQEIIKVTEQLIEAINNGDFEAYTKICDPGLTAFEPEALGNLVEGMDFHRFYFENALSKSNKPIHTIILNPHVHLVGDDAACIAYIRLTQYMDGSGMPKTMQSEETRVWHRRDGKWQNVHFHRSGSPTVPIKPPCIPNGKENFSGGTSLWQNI

[13] = target: Calcium/calmodulin-dependent protein kinase type II subunit delta (Homo sapiens) (UniProt Q13557); conditions: at 1 µM
[14] = target: T4, Calcium/calmodulin-dependent protein kinase type IV (Homo sapiens) (UniProt Q16566); conditions: at 0.1 µM
T4 sequence (whole entry): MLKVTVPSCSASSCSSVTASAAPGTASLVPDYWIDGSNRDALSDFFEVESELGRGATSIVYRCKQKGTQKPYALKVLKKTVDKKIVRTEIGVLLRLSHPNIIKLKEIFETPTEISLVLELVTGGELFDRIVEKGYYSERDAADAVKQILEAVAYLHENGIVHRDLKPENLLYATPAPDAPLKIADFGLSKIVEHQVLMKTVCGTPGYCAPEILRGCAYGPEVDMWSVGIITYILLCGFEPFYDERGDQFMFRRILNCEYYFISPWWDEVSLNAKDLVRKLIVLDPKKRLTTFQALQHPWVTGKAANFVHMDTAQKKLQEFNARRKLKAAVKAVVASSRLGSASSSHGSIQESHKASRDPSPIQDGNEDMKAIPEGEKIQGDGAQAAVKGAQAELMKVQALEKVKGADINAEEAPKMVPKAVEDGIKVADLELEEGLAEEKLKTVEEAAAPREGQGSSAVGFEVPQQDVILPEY

[15] = target: T4, Calcium/calmodulin-dependent protein kinase type IV (Homo sapiens); conditions: at 1 µM
[16] = target: T5, Serine/threonine-protein kinase Chk1 (Homo sapiens) (UniProt O14757); conditions: at 0.1 µM
T5 sequence (whole entry): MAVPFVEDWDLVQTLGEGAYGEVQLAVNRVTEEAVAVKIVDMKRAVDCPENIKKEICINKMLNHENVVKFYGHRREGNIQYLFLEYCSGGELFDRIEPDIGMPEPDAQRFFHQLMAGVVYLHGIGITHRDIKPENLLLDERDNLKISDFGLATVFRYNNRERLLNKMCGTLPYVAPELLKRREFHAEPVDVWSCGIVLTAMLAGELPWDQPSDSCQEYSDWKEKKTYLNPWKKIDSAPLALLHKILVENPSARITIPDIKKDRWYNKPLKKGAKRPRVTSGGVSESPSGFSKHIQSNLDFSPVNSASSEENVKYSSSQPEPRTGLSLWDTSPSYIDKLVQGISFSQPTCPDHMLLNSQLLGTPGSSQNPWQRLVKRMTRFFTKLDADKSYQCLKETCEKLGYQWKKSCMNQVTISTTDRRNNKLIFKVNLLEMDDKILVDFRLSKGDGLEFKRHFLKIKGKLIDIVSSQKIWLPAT

[17] = target: T5, Serine/threonine-protein kinase Chk1 (Homo sapiens); conditions: at 1 µM
[18] = target: Serine/threonine-protein kinase Chk2 (Homo sapiens) (UniProt O96017); conditions: at 0.1 µM
Chain of Serine/threonine-protein kinase Chk2 (Homo sapiens) (O96017 whole entry): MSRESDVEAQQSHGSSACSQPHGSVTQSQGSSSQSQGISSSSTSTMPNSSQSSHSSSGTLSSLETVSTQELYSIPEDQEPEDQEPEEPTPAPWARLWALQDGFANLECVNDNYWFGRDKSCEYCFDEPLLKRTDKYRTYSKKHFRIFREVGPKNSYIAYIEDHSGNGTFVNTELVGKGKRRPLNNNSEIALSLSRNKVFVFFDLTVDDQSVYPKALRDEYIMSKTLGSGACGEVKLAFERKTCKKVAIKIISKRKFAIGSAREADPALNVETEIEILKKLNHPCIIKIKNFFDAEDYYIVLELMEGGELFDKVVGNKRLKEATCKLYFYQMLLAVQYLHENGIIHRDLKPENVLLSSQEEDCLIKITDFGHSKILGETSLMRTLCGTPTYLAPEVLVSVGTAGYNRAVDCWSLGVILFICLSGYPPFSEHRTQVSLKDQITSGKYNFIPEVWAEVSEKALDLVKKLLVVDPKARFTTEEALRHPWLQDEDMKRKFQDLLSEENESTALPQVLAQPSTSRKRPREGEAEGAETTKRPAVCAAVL

[19] = target: Serine/threonine-protein kinase Chk2 (Homo sapiens) (UniProt O96017); conditions: at 1 µM
[20] = target: Death-associated protein kinase 1 (Homo sapiens) (UniProt P53355); conditions: at 0.1 µM;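 note: reported figure is the mean inhibition of DAPK1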
Chain of Death-associated protein kinase 1 (Homo sapiens) (P53355 whole entry, looked up): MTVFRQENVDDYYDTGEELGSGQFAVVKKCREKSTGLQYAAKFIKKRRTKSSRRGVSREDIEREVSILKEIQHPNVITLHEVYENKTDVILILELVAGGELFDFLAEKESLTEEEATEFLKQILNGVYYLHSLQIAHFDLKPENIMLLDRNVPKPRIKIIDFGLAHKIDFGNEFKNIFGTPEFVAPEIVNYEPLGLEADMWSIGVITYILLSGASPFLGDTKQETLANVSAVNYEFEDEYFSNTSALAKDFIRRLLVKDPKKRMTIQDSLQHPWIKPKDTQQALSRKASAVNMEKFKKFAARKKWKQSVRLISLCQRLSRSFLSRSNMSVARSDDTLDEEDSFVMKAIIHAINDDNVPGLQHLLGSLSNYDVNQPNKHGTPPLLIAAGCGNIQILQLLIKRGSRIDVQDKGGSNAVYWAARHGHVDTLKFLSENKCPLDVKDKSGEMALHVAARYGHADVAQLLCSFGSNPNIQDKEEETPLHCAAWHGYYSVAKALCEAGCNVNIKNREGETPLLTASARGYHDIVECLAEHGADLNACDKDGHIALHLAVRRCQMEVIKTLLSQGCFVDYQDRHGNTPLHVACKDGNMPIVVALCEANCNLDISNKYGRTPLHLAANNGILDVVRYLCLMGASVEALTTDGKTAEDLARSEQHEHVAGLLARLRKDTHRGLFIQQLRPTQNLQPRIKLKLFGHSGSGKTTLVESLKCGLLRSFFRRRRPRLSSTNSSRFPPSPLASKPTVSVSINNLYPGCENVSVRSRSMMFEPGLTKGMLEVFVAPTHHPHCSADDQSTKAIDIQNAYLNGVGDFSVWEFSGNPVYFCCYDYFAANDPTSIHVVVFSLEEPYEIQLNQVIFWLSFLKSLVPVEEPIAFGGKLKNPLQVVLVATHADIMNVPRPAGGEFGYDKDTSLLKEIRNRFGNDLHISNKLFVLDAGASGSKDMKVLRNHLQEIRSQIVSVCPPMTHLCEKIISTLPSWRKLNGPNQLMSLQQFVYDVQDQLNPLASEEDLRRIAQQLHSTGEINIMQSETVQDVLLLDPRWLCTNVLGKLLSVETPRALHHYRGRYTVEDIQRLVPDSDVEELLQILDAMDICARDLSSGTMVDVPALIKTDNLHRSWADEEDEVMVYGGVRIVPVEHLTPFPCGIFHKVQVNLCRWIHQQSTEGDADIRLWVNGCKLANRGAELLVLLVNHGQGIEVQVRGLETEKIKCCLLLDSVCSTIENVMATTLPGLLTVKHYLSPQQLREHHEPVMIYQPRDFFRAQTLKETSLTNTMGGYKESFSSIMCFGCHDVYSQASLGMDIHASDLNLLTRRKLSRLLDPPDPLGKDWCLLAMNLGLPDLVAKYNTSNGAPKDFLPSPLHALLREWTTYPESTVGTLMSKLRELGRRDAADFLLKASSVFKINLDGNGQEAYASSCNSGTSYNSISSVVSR

Chain of 5'-AMP-activated protein kinase catalytic subunit alpha-2 (Homo sapiens) (P54646 whole entry, looked up): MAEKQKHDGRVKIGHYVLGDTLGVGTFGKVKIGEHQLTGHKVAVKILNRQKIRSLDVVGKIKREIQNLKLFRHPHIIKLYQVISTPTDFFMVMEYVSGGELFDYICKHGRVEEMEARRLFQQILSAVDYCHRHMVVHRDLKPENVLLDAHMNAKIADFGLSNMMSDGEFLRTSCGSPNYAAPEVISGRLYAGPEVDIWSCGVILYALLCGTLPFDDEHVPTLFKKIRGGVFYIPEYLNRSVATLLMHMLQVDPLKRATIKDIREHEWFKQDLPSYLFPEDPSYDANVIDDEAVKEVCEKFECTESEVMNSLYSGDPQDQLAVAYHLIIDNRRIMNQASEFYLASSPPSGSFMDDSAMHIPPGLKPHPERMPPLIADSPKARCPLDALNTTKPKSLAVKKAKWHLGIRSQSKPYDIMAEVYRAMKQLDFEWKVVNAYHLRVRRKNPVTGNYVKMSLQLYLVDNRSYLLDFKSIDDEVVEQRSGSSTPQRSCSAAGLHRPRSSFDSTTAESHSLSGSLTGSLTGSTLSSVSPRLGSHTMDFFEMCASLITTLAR

Compound	inhibition [1] [%]	inhibition [2] [%]	inhibition [3] [%]	inhibition [4] [%]	inhibition [5] [%]	inhibition [6] [%]	inhibition [7] [%]	inhibition [8] [%]	inhibition [9] [%]	inhibition [10] [%]	inhibition [11] [%]	inhibition [12] [%]	inhibition [13] [%]	inhibition [14] [%]	inhibition [15] [%]	inhibition [16] [%]	inhibition [17] [%]	inhibition [18] [%]	inhibition [19] [%]	inhibition [20] [%]
Cc1ccc2c(-c3ccnc(Nc4cccc(C(F)(F)F)c4)n3)c(-c3ccccc3)nn2n1	3.47	4.18	5.3	2.22	1.34	1.33	3.25	0.64	2.72	2.64	1.98	2.93	5.15	1.16	3.52	-6.21	-9.83	-3.6	-3.73	-4.51
COc1cccc(-n2ncc3c(N/N=C/c4ccc(C)cc4)ncnc32)c1	6	6.88	16.2	6.04	9.05	5.73	12.7	0.52	3.47	3.6	5.56	4.56	12.5	1.46	4.68	-5.6	-5.11	-1.83	2.47	-3.26
COc1cccc(-n2nc(C)c3c(N/N=C(\C)c4ccncc4)ncnc32)c1	1.4	3.11	2.97	0.77	-2.02	-0.07	0.93	-0.6	2.19	-1.72	-0.32	0.75	1.55	-0.54	0.81	0.24	0.57	0.02	0.48	0.32
O=S(=O)(CCOCc1ccc(-c2ccc3ncnc(Nc4ccc(OCc5cccc(F)c5)c(Cl)c4)c3c2)o1)c1ccccc1	1.68	-2.09	-0.72	-0.74	1.37	1.25	2.98	0	0.46	-0.52	-0.9	0.42	1.29	-1.19	-1.67	3.34	2.55	1.33	3.09	1.67
CS(=O)(=O)CCNCc1nc(-c2ccc3ncnc(Nc4ccc(OCc5cccc(C(F)(F)F)c5)cc4)c3c2)cs1	2.15	0.06	2.2	2.31	-0.57	0.24	1.3	-0.5	2.37	1.59	2.45	2.93	3.53	0.68	1.44	1.74	5.07	1.74	5.27	3.32
COC(=O)c1ccc2c(c1)C(=Cc1cc(Br)c(O)c(Br)c1)C(=O)N2	4.79	-1.29	2.73	3.81	2.04	0.42	5.14	0.26	3.35	2.97	5.83	3.29	9.61	-0.49	4.64	9.68	14.6	8.72	20.6	9.92
